Results: PubChem BioAssay (NCI)
Compounds without any hit were thinned out: in the full panel of roughly 83,000, 20% have a hit.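 Treatment: one concentration, 48 hours, 96-well format. Scoring: percent growth, with anything below 10 considered active.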 Unmarked numbers belong to inactive results. Active and inactive are the calls of the source.

system: SNB-19 CNS; assay: NCI-60 one-dose screen, 48 h (100 = growth as untreated, 0 = no growth, -100 = all killed); details: 10 µM
Experimental: Growth inhibition of the SNB-19 human tumor cell line is measured as a screen for anti-cancer activity. Cells are grown in 96 well plates and exposed to the test compound for 48 hours. Compounds are tested at a single concentration, which is 10^-5 M for most compounds. The reported endpoint is percent growth (GI% or GIPRCNT), where numbers from 0 - 100% represent growth inhibition, and numbers from -100% - 0 represent cell death. For example, a value of 40 represents 60% growth inhibition. A value of 0 means no net growth occurred over the course of the experiment. A value of -40 indicates 40% of cells at the beginning of the experiment died by the end of the experiment. A value of -100 means all cells are dead at the end of the experiment.
NCI-60 Human Tumor Cell Lines Screen was performed using the standard one-dose NCI protocol, which is described in more detail at https://dtp.cancer.gov/discovery_development/nci-60/default.htm.
Compounds with GIPRCNT values below 10 were considered active. Activity score was based on GIPRCNT using the following formula: […]
Score is 0 for GIPRCNT values of 100 or above, 50 for GIPRCNT values of 0, and 100 for GIPRCNT values of -100.

Q: How did the growth turn out when COc1ccccc1CNCCN1C(=O)c2ccc3c4c(ccc(c24)C1=O)C(=O)N(CCNCc1ccccc1OC)C3=O was run?
A: -91.4% (active)

Q: Which growth does the source give for COc1ccc(N2C(=O)C3c4[nH]c5ccc(OCc6ccccc6)cc5c4C4CCC(C(C)C)CC4C3C2=O)cc1 (stereo not given) here?
A: 104%

Q: COc1ccc(Nc2ncnc3c2c(SC)nn3-c2ccccc2)cc1 was tested. Which growth did it give?
A: 91.6%

Q: For COc1ccc2c(c1)N(CCO)C1=C(C(=O)OC1)C2c1cc(OC)c(OC)c(OC)c1 (stereo not given), which growth is on record?
A: 19.1%

Q: How did the growth turn out when O=C1NC(=O)c2ncccc21 was run?
A: 107%

Q: With COc1cc2cc3c(nc2cc1OC)CCN3Cc1ccc(NC(=O)c2ccc(Cl)c(C(F)(F)F)c2)cc1 as the compound, how does the growth read?
A: 86.6%

Q: For Clc1ccc(-c2cn(-c3ccccc3)c(-c3ccccc3)n2)c(Cl)c1, which growth is on record?
A: 43.7%

Q: For O=C1Nc2ccccc2C1=NC1CCCCC1, which growth is on record?
A: 111%

Q: How did the growth turn out when COc1ccc(-c2nn(-c3cccc(NC(=O)c4ccc(Cl)c(Cl)c4)c3)cc2-c2ccncc2)cc1Cl was run?
A: 87.1%

Q: COc1cccc(NC(=O)c2sc3nc4c(cc3c2N)C(O)CCC4)c1 (stereo not given) was tested. Which growth did it give?
A: 49.5%

Q: With Oc1[nH]c2ccc(Cl)cc2c1/C=c1/ccc2c(c1)N=C(c1cc(F)cc(F)c1)N=2 as the compound, how does the growth read?
A: 77%

Q: O=C(CNC(=O)OCc1ccccc1)NCC(=O)Oc1ccc([N+](=O)[O-])cc1 was tested. Which growth did it give?
A: 111%

Q: How did the growth turn out when CCCCCC(=O)c1ccc(OCCCN2CCN(C(=O)OCC)CC2)cc1 was run?
A: 95.9%

Q: Which growth does the source give for CCOC(=O)N1C=CC2C=CC1C1C=CC=CC2N1C(=O)OCC (stereo not given) here?
A: 94.1%

Q: Which growth does the source give for c1ccc(CSc2nnc3c4c5c(sc4nc(-c4cccnc4)n23)CCCCCC5)cc1 here?
A: 46.5%

Q: ClCCOCCn1cnc2c(Cl)nc(Cl)nc21 was tested. Which growth did it give?
A: 88.2%

Q: Which growth does the source give for CCCCCCCCCCCCCC[n+]1ccc(C(N)=O)cc1 here?
A: -58.5% (active)

Q: Nc1nc(N=Nc2ccc(O)cc2)cc(=O)[nH]1 was tested. Which growth did it give?
A: 99.5%

Q: COc1ccc(-c2nn(-c3cccc(NC(=O)c4cccc(C(F)(F)F)c4)c3)cc2-c2ccncc2)cc1Cl was tested. Which growth did it give?
A: 79.6%

Q: Which growth does the source give for COc1cc(-c2cc(/C=C/C(=O)c3ccc(N)cc3)[nH]n2)cc(OC)c1OC here?
A: 36.6%

Q: With CC(C)(Cl)CCC1=C(Cl)C(=O)c2ccccc2C1=O as the compound, how does the growth read?
A: 89%

Q: Which growth does the source give for Cc1occc1-c1nnc(SCC(=O)c2ccc(NC(=O)CC(C)C)cc2)o1 here?
A: 95.8%

Q: C[N+](C)(C)c1ncnc2nc[nH]c12 was tested. Which growth did it give?
A: 94.9%

Q: For CN(C)Cc1cn(-c2ncc(-c3ccc(C(F)(F)F)cc3)c(NC3CCCCCC3)n2)nn1, which growth is on record?
A: 92.1%

Q: Which growth does the source give for COc1cc(C)ccc1C(=O)c1ccc(C)cc1OC here?
A: 43.4%

Q: How did the growth turn out when COc1ccc2c(c1)/C(=C\c1c[nH]c3ccc(OC)cc13)C(=O)N2 was run?
A: 77.3%

Q: How did the growth turn out when O=C(O)CCCCSc1ncnc2nc[nH]c12 was run?
A: 107%

Q: With CN(C)CC(O)c1ccc2cc(Br)c3ccccc3c2c1 (stereo not given) as the compound, how does the growth read?
A: 64.7%

Q: With O=C(C[n+]1ccccc1)c1ccc2ccccc2c1 as the compound, how does the growth read?
A: 99.5%

Q: With CC[C@H]1CCC/C=C/[C@@H]2C[C@H](O)C[C@H]2[C@H](O)/C=C/C(=O)O1 as the compound, how does the growth read?
A: 29.7%

Q: How did the growth turn out when Cc1ccc(Nc2nnc(-c3cc(-c4ccncc4)n(-c4ccccc4)n3)s2)cc1 was run?
A: 89.7%

Q: For COc1ccc(NC(=O)Cc2nc3nc4sc(C)c(C)c4c(=O)n3[nH]2)cc1, which growth is on record?
A: 105%

Q: With COc1cc(/C(=C2/O[C@@H]([C@H]3COC(C)(C)O3)[C@H]3OC(C)(C)O[C@@H]23)c2ccc3ccccc3c2)cc(OC)c1OC as the compound, how does the growth read?
A: 29%

Q: O=C(Nc1cccc(-n2cc(-c3ccncc3)c(-c3cc(O)cc(Cl)c3)n2)c1)c1cc(C(F)(F)F)cc(C(F)(F)F)c1 was tested. Which growth did it give?
A: 63.1%

Q: For COc1ccc(-c2nc3sccn3c2-c2nc3c([nH]2)C(=O)c2ccccc2C3=O)cc1, which growth is on record?
A: 96.4%

Q: How did the growth turn out when COc1ccc(/C=C2/CN(CCC#N)C/C(=C\c3ccc(OC)cc3)C2=O)cc1 was run?
A: 59.6%

Q: COc1ccc(Nc2ccnc(NCCNc3ccnc4cc(Cl)ccc34)n2)cc1 was tested. Which growth did it give?
A: 67.4%

Q: With O=C(Nc1ccncc1)C(=O)c1cn(S(=O)(=O)c2cccc(Cl)c2)c2ccccc12 as the compound, how does the growth read?
A: 89.8%

Q: With O=C(Nc1cccc(-n2cc(-c3ccncc3)c(-c3ccc(O)c(Cl)c3)n2)c1)c1ccc(Cl)c(Cl)c1 as the compound, how does the growth read?
A: 72.8%

Q: For CC(=O)n1c(-c2ccc(Cl)c(Cl)c2)cn(-c2ccc(Cl)cc2)c1=O, which growth is on record?
A: 18.4%
